Experimental data as given in PubChem BioAssay (NCATS).
Inconclusive results are not listed. The source made the active and inactive calls. Calls follow the shape of the dose curve; as a rule, active = well fitted inhibition curve with a large enough effect; inconclusive = small, poorly fitted or top-dose-only effect; inactive = flat fitted curve, though single readings scatter.

Test system: CRL-7250
Test: Cytotoxic Profiling of Annotated Libraries Using Quantitative High-Throughput Screening (AID 1296008); also: nearly all actives have a fitted effect of over 60% in size
Conditions: Five cell lines viability, CellTiter-Glo ATP luminescence, 48-72 h; max response: hits give low values
Procedure, shortened: (§1)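 Cells exposed to compounds for 48 or 72 hr at 37 degrees Celsius. Viability read as ATP-coupled luminescence with CellTiter-Glo after 10 min at room temperature.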
% is scaled to controls: 0 for no effect and ±100 for the full control effect; potency is read from the fitted curve at half-maximal effect.

Compound | max response | outcome
COc1cccc(N2CCN(C3=Nc4c(F)cccc4[C@H](CC(=O)O)N3c3cc(C(F)(F)F)ccc3OC)CC2)c1 | 3.02% (inactive) | –
COc1ccccc1N1CCN(CC(C(=O)NC(C)(C)C)c2ccccc2)CC1 (stereo not drawn) | – | inactive
COc1ccc(CCc2nc3cc(-c4c(C)noc4C)ccc3n2CC(C)N2CCOCC2)cc1Cl (stereo not drawn) | -13.4% (inactive) | –
Fc1ccc(CN2CCC(Nc3ccc(C(F)(F)F)nn3)CC2)cc1F | -3.28% (inactive) | –
COc1c(F)cccc1C(=O)N1C[C@@H](C)CC[C@H]1CNc1ccc(Br)cn1 | -14.6% (inactive) | –
C/C=C/C=C/C=C/C(=O)O[C@@H]1C=C(CO)C(O)(C(=O)OC)[C@@]2(C)CCCC(C)(C)C12 (stereo partly drawn) | -4.29% (inactive) | –
COc1cc2c(cc1OCCCN1CCCC1)N=C(N)C21CCC1 | -5.27% (inactive) | –
CC(C)c1c(O)ccc2c1CC[C@H]1C(C)(C)CCC[C@]21C | – | inactive

Test system: HaCat
Test: as above
Conditions: Five cell lines viability, CellTiter-Glo ATP luminescence, 48-72 h; max response: hits give low values
Procedure, shortened: as §1

Compound | max response | outcome | Potency
O=C(NC[C@H](O)CN1CCc2ccccc2C1)c1ccnc(NC2CCC2)c1 | -27.8% (inactive) | – | –
COc1ccc(NC(=O)c2ccc(-c3ccc(C(=N)N)cc3C)cc2)cc1N1CCN(C)CC1 | – | inactive | –
C[C@@H]1O[C@@H](O[C@H]2[C@@H](OC(=O)[C@]34CCC(C)(C)CC3C3=CCC5[C@@]6(C)C[C@H](O)[C@H](O[C@@H]7O[C@H](CO)[C@@H](O)[C@H](O)[C@H]7O[C@@H]7OC[C@@H](O)[C@H](O)[C@H]7O)[C@@](C)(C(=O)O)C6CC[C@@]5(C)[C@]3(C)CC4)OC[C@H](O)[C@@H]2O)[C@H](O)[C@H](O)[C@H]1O[C@@H]1OC[C@@H](O)[C@H](O)[C@H]1O (stereo partly drawn) | -2.16% (inactive) | – | –
CC1=C2C[C@@]3(C)C(CCC[C@@H]3C)C(O)C2OC1=O (stereo partly drawn) | – | inactive | –
CC#C[C@@H](CC(=O)O)c1ccc(OCc2ccc(CN3CCC4(C=Cc5ccccc54)CC3)s2)cc1 | 1.71% (inactive) | – | –
O=C(N[C@H]1CCN(C(=O)c2cc(C(F)(F)F)cc(C(F)(F)F)c2)[C@H](Cc2ccc(Cl)cc2)C1)c1ccnc2ccccc12 | -2.45% (inactive) | – | –
Cc1[nH]c2ccccc2c1CCNC(=O)c1cccs1 | – | inactive | –
C=C[C@](C)(O)CC[C@H]1C(C)=CC(=O)[C@H]2C(C)(C)CCC[C@]12C | 1.13% (inactive) | – | –
CNC(C)C(=O)NC(C(=O)N1CCCC1C(=O)Nc1snnc1-c1ccccc1)C1CCCCC1 (stereo not drawn) | – | inactive | –
C/C=C/C=C/C(=O)O[C@@H]1C=C2COC(=O)[C@]2(O)[C@@]2(C)CCCC(C)(C)[C@H]12 | – | inactive | –
O=C(NCCCc1ccccc1)C1CCC(CNS(=O)(=O)c2cccc3nsnc23)CC1 (stereo not drawn) | -4.58% (inactive) | – | –
C/C=C(/C=C(C)/C=C/C=C/C=C(\C)C(=O)C12OC1C(O)(CCO)NC2=O)C(=O)OC (stereo not drawn) | – | inactive | –
COc1ccc(C2(N(C)C(=O)c3ccc(NC(=O)c4ccco4)cc3)CCOCC2)cc1 | -27.5% (inactive) | – | –
Cn1cc(-c2ccc(F)c(C(F)(F)F)c2)nc1C1CCN(c2ncnc3[nH]ncc23)CC1 | -21.3% (inactive) | – | –
CN(C)CCOc1cc(NS(=O)(=O)c2c(Cl)cc(C(F)(F)F)cc2Cl)ccc1Cl | – | inactive | –
COc1cc(O)cc(/C=C/c2cccc(O)c2)c1 | – | inactive | –
O=C(NCCCn1ccnc1)c1cc(-c2ccco2)on1 | – | inactive | –
CCC/C=C\C=C/CCc1cc(O)c([C@@H]2O[C@H](CO)[C@@H](O)[C@H](O)[C@H]2O)c(O)c1C(=O)OC | -26.9% (inactive) | – | –
CC[C@H](C)/C=C(C)/C=C/C1=CC2=C(Cl)C(=O)[C@](C)(O)[C@H](OC(C)=O)[C@H]2CO1 | – | inactive | –
O=C(Nc1ccccc1Cl)c1cnc2ccc(C3CCNCC3)cn12 | – | – | 1640 nM (active)

Compound | max response | outcome | Potency
CC(C)(C)Sc1c(CC(C)(C)C(=O)O)n(Cc2ccc(Cl)cc2)c2ccc(OCc3ccc4ccccc4n3)cc12 | – | inactive | –
COc1cc(NC(=O)c2cc(C3CC3)on2)c(OC)cc1Cl | -5.44% (inactive) | – | –
CCOC(=O)CCNc1cc(N2CCc3ccccc3CC2)nc(-c2cccnc2)n1 | – | inactive | –
CCOC(=O)C1=Cc2ccc(C(F)(F)C(F)(F)F)cc2N=C(N)C1 | -0.757% (inactive) | – | –
O=S(=O)(Cc1ccccc1)Nc1ccc(-c2ccc3c(cnn3-c3ccc(F)cc3)c2)c(C(F)(F)F)c1 | – | inactive | –
O=C(Nc1ccc(N2C(=O)[C@@H]3[C@H](C2=O)[C@@H]2C=C[C@H]3C2)c(Cl)c1)c1ccccn1 | -18.9% (inactive) | – | –
COc1ccncc1C(=O)NC(=O)Nc1ccc(-c2ccccc2)c(C(F)(F)F)c1 | – | inactive | –
CNCCC(c1cccs1)c1ccc(O)c2ccccc12 (stereo not drawn) | – | inactive | –
CC1(C)CC[C@]2(C(=O)O)CC[C@]3(C)C(=CCC4[C@@]5(C)C[C@@H](O)[C@H](O)C(CO)(CO)C5CC[C@]43C)C2[C@@H]1O (stereo partly drawn) | -58.7% (inactive) | – | –
CC(C)Oc1ccc(-c2cnc3c(-c4ccnc5ccccc45)cnn3c2)cc1 | 1.5% (inactive) | – | –
CN(C)N(C)C(=O)[C@@]1(Cc2ccccc2)CCCN(C(=O)[C@@H](Cc2c[nH]c3ccccc23)NC(=O)C(C)(C)N)C1 | – | inactive | –
C=C(CCC1C(C)(O)CCC2C(C)(C)C(O)CCC12C)C(O)CO (stereo not drawn) | – | inactive | –
COc1cccc(N2CCN(C3=Nc4c(F)cccc4[C@H](CC(=O)O)N3c3cc(C(F)(F)F)ccc3OC)CC2)c1 | – | inactive | –
COc1ccccc1N1CCN(CC(C(=O)NC(C)(C)C)c2ccccc2)CC1 (stereo not drawn) | -3.82% (inactive) | – | –
COc1ccc(CCc2nc3cc(-c4c(C)noc4C)ccc3n2CC(C)N2CCOCC2)cc1Cl (stereo not drawn) | -1.2% (inactive) | – | –
Fc1ccc(CN2CCC(Nc3ccc(C(F)(F)F)nn3)CC2)cc1F | – | inactive | –
COc1c(F)cccc1C(=O)N1C[C@@H](C)CC[C@H]1CNc1ccc(Br)cn1 | 1.51% (inactive) | – | –
C/C=C/C=C/C=C/C(=O)O[C@@H]1C=C(CO)C(O)(C(=O)OC)[C@@]2(C)CCCC(C)(C)C12 (stereo partly drawn) | 2.7% (inactive) | – | –
COc1cc2c(cc1OCCCN1CCCC1)N=C(N)C21CCC1 | 2.83% (inactive) | – | –
CC(C)c1c(O)ccc2c1CC[C@H]1C(C)(C)CCC[C@]21C | – | inactive | –
